In PubChem BioAssay (NCI):
Compounds without any hit were thinned out: in the full panel of roughly 83,000, 20% have a hit.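 48-hour exposure, single concentration, 96-well plates; percent growth endpoint where 0 means no net growth. Active: below 10.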 A number with no mark means an inactive call. Activity calls are given as the source filed them.

system: COLO 205 colon; test: NCI-60 one-dose screen, 48 h (100 = growth as untreated, 0 = no growth, -100 = all killed); conditions: 10 µM unless noted
Method: Cells are grown in 96 well plates and exposed to the test compound for 48 hours. Compounds are tested at a single concentration, which is 10^-5 M for most compounds. The reported endpoint is percent growth (GI% or GIPRCNT), where numbers from 0 - 100% represent growth inhibition, and numbers from -100% - 0 represent cell death. For example, a value of 40 represents 60% growth inhibition. A value of 0 means no net growth occurred over the course of the experiment. A value of -40 indicates 40% of cells at the beginning of the experiment died by the end of the experiment. A value of -100 means all cells are dead at the end of the experiment.
NCI-60 Human Tumor Cell Lines Screen was performed using the standard one-dose NCI protocol, which is described in more detail at https://dtp.cancer.gov/discovery_development/nci-60/default.htm.
Compounds with GIPRCNT values below 10 were considered active. Activity score was based on GIPRCNT using the following formula: […]
Score is 0 for GIPRCNT values of 100 or above, 50 for GIPRCNT values of 0, and 100 for GIPRCNT values of -100.

Row | SMILES | growth
1 | Clc1nccc2c(-c3csc(-c4c[nH]c5ccccc45)n3)c[nH]c12 | 33.3%
2 | CC1COCC(C)N1C1=C(Cl)C(=O)c2ccccc2C1=O (stereo not given) | 104%
3 | COc1ccc(C2=Nc3c/c(=C\c4c(O)[nH]c5cc(Cl)ccc45)ccc3=N2)cc1 | 3.61% (active)
4 | CC1O[C@@H]2C[C@@](O)([C@H]1O)n1c3ccccc3c3c4c(c5c6ccccc6n2c5c31)C(=O)NC4=O (stereo not given in full) | 11.2%
5 | O=C(O)c1cccc(N/C=C/C(=O)c2cc3cc(Br)ccc3oc2=O)c1 | 110%
6 | CCOC(=O)C(=Cc1cccc(C#N)c1)C(=O)OCC | 47.1%
7 | COc1ccc2cc(Cn3cc[n+](Cc4ccc5ccccc5c4)c3)ccc2c1 | -66.3% (active)
8 | COC(=O)/C=C1/SC(=Nc2cccc(Cl)c2)N(CCc2c[nH]c3ccc(O)cc23)C1=O | 90.3%
9 | O=C(Cn1cc(CN2C(=O)c3ccccc3S2(=O)=O)nn1)Nc1cccc(Cl)c1 | 114%
10 | CCOC(=O)/C=C/c1c(C)[nH]c(=O)[nH]c1=O | 92.6%
11 | COc1ccc(C2C3=C(COC3=O)N(CCO)c3cc4c(cc32)OCCO4)cc1OC (stereo not given) | -4.68% (active)
12 | O=C(CCCCCCN1CC(=O)N2[C@@H](c3ccc(Cl)cc3)c3[nH]c4ccccc4c3C[C@H]2C1=O)NO | 75.3%
13 | CC1=NN(c2ccc(Cl)cc2)CC1(C)N=O (stereo not given) | 67.3%
14 | Cc1ccc(C)c(-n2c(-c3ccc(Br)cc3)csc2=NC(=O)c2ccccc2F)c1 | 92.9%
15 | COC(=O)c1c2c(c(C)[n+]([O-])c1C)C(=O)C=CC2=O | -78.5% (active)
16 | Cc1cscc(C)c1=S | 96.2%
17 | CS(=O)(=O)Nc1cc(-c2ccc3ncnc(Nc4ccc5c(cnn5Cc5cccnc5)c4)c3c2)cnc1Cl | 68.3%
18 | COc1cc2c(/C=C3\C(=O)Nc4ccccc43)c(C(=O)O)[nH]c2cc1C | 120%
19 | CC/C=C\C/C=C/C=C1/C(=O)C=C[C@@H]1C/C=C\CCCC(=O)OC | 14.1%
20 | CCOC(=O)c1c(C)nc2ccccc2c1/C=C/c1ccc(OC)cc1 | 83.6%

Row | SMILES | growth
21 | CC/C=C1/C(=O)C=C[C@@H]1C/C=C\CCCC(=O)OC | 97.3%
22 | O=C(CBr)CN1C(=O)c2ccccc2C1=O | 101%
23 | O=C(CSc1nc2ccc([N+](=O)[O-])cc2[nH]1)Nc1ccc(Br)cc1 | 41.2%
24 | C[C@@H]1CC[C@@]2(OC1)O[C@H]1C[C@H]3[C@@H]4CC=C5C[C@@H](O[C@@H]6O[C@H](CO)[C@@H](O[C@@H]7O[C@@H](CO)[C@H](O)[C@H]7O)[C@H](O)[C@H]6O[C@@H]6O[C@@H](C)[C@H](O)[C@@H](O)[C@H]6O)CC[C@]5(C)[C@H]4CC[C@]3(C)[C@H]1[C@@H]2C | -89.9% (active)
25 | CCCCC(=O)Nc1ncc(Cc2ccccc2Cl)s1 | 37%
26 | CN1CCN(Cc2cc(NC(=O)c3cccc(C#Cc4cccc5[nH]nc(N)c45)c3)cc(C(F)(F)F)c2)CC1 | -35.3% (active)
27 | CO[C@H](C(=O)[C@@H](O)[C@@H](C)O)[C@@H]1Cc2cc3cc(O[C@H]4C[C@@H](O[C@H]5C[C@@H](O)[C@H](O)C(C)O5)[C@H](O)C(C)O4)c(C)c(O)c3c(O)c2C(=O)[C@H]1O[C@H]1C[C@@H](O[C@H]2C[C@@H](O[C@H]3C[C@@H](OC)[C@H](O)C(C)O3)[C@@H](O)C(C)O2)C(O)(O)C(C)O1 (stereo not given in full) | -80% (active)
28 | COc1ccc(C2=C/C(=C\c3ccc(Cl)cc3)C(=O)N2/N=C/c2ccc(Cl)cc2)cc1 | 96.9%
29 | N=C(N)c1ccc(-c2ccc(-c3ccc(F)cc3)s2)s1 | -80.6% (active)
30 | CC(C)C[C@@H](C(=O)N[C@H](C(=O)OC1CCCC1)c1ccccc1)[C@H](O)C(=O)NO | 78.6%
31 | CCCCCn1sc(=O)n(Cc2ccc(CNC(=O)OCc3ccc4c(Cl)cc(Cl)c(O)c4n3)cc2)c1=O | 106%
32 | Cn1c(=O)c2c(c3ccccc31)OC(N)=C(C#N)C21C(=O)c2ccccc2C1=O | 102%
33 | CC(=O)c1cc(-c2ccccc2N)n(-c2ccc3c(c2)OCO3)c1C | -18.6% (active)
34 | COc1ccc(C2=NN(C(C)=O)C(c3ccc(Oc4ccnc5cc(Cl)ccc45)c(OC)c3)C2)cc1 (stereo not given) | 47.7%
35 | COCCCOc1cc(C[C@@H](C[C@H](N)[C@@H](O)C[C@H](C(=O)NCC(C)(C)C(N)=O)C(C)C)C(C)C)ccc1OC | 112%
36 | O=P(O)(O)OCC1OC(n2cnc3c(NCc4ccccc4)ncnc32)C(O)C1O (stereo not given) | 11.2%
37 | NC(=O)OCCn1cc(-c2nc(-c3c[nH]c4ncccc34)cs2)c2ccccc21 | 4.32% (active)
38 | Cc1c2cc[nH]c(=O)c2c(C)c2c1[nH]c1ccc(OC(=O)c3ccccc3)cc12 | 30.4%
39 | S=c1[nH]c2cc(Cl)ccc2o1 | 110%
40 | CC(C)c1ccc(C(=O)Nc2sc3cc(O)ccc3c2C#N)cc1 | 91.8%
